Assay [1] can be described thus: inhibitors of TNFa-induced NFkB p65 translocation, primary screen, imaging, HUVEC, MLSMR starter and 10KST1 sets (AID 438).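 Also: compound added about 3h40 before a 20 min TNFalpha stimulation.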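 As to inhibition: signal is the nuclear over cytoplasmic p65 intensity ratio per well.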 The conditions noted are these: HUVEC TNFa-induced p65 nuclear translocation; cell count: measured here: nuclei count (cytotoxicity indicator), at 2.08 µM; inhibition: at 2 µM, stronger effect = higher value, 0% TNFa-plus-vehicle, 100% no-TNFa wells.
Assay [2] in a line: reduction of polyQ htt aggregates in cells – imaging, exon1htt(103Q)mCFP cells, high-content imaging, primary screen (AID 483;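 active = visual image review flags a hit and inhibition of aggregation exceeds 20%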;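 also: compound exposure lasted 3 days before fixation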;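 as to nuclei count: percent of the per-plate median nuclei count of sample wells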). The note with it: exon1htt(103Q)mCFP cell line, aggregate imaging, at 2 µM; inhibition of aggregation: stronger effect = higher value; nuclei count: measured here: cell count, toxicity.
Assay [3] in a line: endothelial E-selectin expression blockers – imaging, HUVEC, immunofluorescence, MLSMR starter and 10KST1 sets, primary screen (AID 487;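 active = visually confirmed hit in the image check and inhibition above 20%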;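 as to inhibition: signal is fraction of cell area covered by stained E-selectin grains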;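 as to nuclei count: 100% = median nuclei count of all wells on the same plate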). The conditions noted are these: HUVEC TNFalpha-induced E-selectin immunofluorescence imaging, at 2 µM; inhibition: stronger effect = higher value; nuclei count: measured here: cell number, toxicity.
For assay [4], the target named is Voltage-gated potassium channel subunit beta-2 (Rattus norvegicus) (UniProt P62483). Kind of assay: inhibitors of rat Kvbeta2 reductase activity – biochemical, NADPH fluorescence, primary screen (AID 622;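 active = fluorescence slope higher than the sample average by over 3 SD, cut at about -0.22 in these data, passing the limit was not always enough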;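 also: slope of raw intensity against log time taken from 70 to 1610 s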). The note with it: recombinant KvBeta, 4-cyanobenzaldehyde reduction, at 10 µM, stronger effect = higher value.
Chain of Voltage-gated potassium channel subunit beta-2 (Rattus norvegicus) (P62483 whole entry, looked up): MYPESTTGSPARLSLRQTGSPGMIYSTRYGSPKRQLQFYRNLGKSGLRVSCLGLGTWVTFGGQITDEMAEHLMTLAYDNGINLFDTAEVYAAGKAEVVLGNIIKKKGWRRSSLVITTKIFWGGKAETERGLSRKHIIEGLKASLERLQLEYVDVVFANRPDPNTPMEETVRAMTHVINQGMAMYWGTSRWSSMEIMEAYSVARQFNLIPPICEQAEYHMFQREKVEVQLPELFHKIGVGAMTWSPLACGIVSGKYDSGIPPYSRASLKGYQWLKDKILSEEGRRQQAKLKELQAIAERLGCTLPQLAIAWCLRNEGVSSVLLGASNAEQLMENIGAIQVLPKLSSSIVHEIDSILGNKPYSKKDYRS
The target is the same in assay [5]. Nature of the assay: enhancers of rat Kvbeta2 NADPH turnover – biochemical, NADPH fluorescence, primary screen (AID 623;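 active = NADPH fluorescence slope more negative than the mean of all samples by about 3 SD, 99.7% confidence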;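 also: fluorescence intensity change per second fitted from 20 to 320 s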). The conditions noted are these: Recombinant KvBeta, NADPH fluorescence decrease slope, 10 min; at 10 µM; stronger effect = lower value.
Assay [6] deals with Alpha-2C adrenergic receptor (Homo sapiens) (UniProt P18825). Nature of the assay: compounds altering alpha2C-coupled GIRK flux – cell-based, HEK293 alpha2C/GIRK1/2, thallium flux, primary screen (AID 624;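 active = fluorescence slope after compound addition differing from the mean of all screened samples at 99.7% confidence, in either direction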;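 also: slope of fluorescence ratio to pre-addition baseline per second over 15 to 24 s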). The note with it: thallium flux BTC fluorescence, at 10 µM, actives lie on both sides.
Chain of Alpha-2C adrenergic receptor (Homo sapiens) (P18825 whole entry, looked up): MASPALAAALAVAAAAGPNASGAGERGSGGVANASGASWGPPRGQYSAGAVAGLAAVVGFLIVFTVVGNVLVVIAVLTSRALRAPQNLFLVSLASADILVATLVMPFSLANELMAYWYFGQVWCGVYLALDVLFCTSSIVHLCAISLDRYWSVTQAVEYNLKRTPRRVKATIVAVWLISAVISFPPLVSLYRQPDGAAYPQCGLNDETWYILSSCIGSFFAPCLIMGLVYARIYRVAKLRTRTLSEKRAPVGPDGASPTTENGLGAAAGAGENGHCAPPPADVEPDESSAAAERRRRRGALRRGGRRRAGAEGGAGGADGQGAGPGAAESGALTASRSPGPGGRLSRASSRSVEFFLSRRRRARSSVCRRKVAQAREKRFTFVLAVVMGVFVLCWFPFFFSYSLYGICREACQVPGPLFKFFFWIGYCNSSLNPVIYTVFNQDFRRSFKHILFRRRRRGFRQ
The nature of assay [7]: blockers of RIG-like receptor reporter activation – cell-based, Sendai virus stimulus, luciferase, 10K MLSCN set, TLR/RLR signaling modifier project, primary screen (AID 602276;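 active = inhibition at or above 50% at 10 µM; inactive = inhibition below 50%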;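 also: firefly luciferase from ISG56 promoter only with Renilla not read in this screen; 0% = Sendai virus plus DMSO and 100% = medium plus DMSO without virus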). The conditions noted are these: HEK293 RL24 IRF3 luciferase reporter, at 10 µM, stronger effect = higher value. (A reporter such as luciferase makes a cellular process visible.)
A short description of assay [8]: TLR3 IRF3 reporter activation blockers – cell-based, poly I:C stimulus, luciferase, 10K MLSCN set, primary screen (AID 602277;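 active = inhibition of the reporter signal at or above 50%; inactive = inhibition below 50%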). The note with it: HEK293-TLR3 RL24 IRF3 luciferase reporter, at 10 µM, stronger effect = higher value.

What is called inhibition is the drop in the measured response relative to a control, in per cent.

The structures appear in SMILES notation. Calls of active or inactive are those of the source.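 The calls were made as follows, unless noted: active = inhibition above 20% together with a positive visual image hit; inconclusive = visual image hit but inhibition not above 20%; inactive = no visual image hit.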

For the molecule `CCCCC(NS(=O)(=O)c1ccc(OC)cc1)C(=O)O` (centres undefined), in assay [1], the cell count was 386. The inhibition in assay [1] was 8.8% (inactive); in assay [3], -31.9% (inactive); in assay [7], 7.54% (inactive); in assay [8] it was 39% (inactive). Further, in assay [2], the inhibition of aggregation is -16.5% (inactive). Also, the nuclei count in assay [2] was found to be 108%; in assay [3] it was 118%. Also, in assay [4], the fluorescence slope is -0.448 (inactive). The NADPH fluorescence slope in assay [5] was -4e-05 (inactive). For the same molecule, the slope in assay [6] was 0.0033 (inactive).
With `CCOC(=O)c1c(C)[nH]c(C(=O)COC(=O)c2ccc(F)c(S(=O)(=O)N3CCOCC3)c2)c1C`, in assay [1], the cell count was found to be 376. Moreover, the inhibition in assay [1] is 4.8% (inactive); in assay [3], -27.2% (inactive); in assay [7], 5.38% (inactive); in assay [8], 13.3% (inactive). Also, in assay [2], the inhibition of aggregation was -173% (inactive). Besides, the nuclei count in assay [2] worked out at 6.6%; in assay [3] it was 105%. Further, the fluorescence slope in assay [4] is -0.6 (inactive). In assay [5], the NADPH fluorescence slope is -5.1e-05 (inactive). Further, the slope in assay [6] is 0.00426 (inactive).
Turning to `Cc1cc(C)cc(-n2nnc(C(=O)NCc3ccc4c(c3)OCO4)c2N)c1`, the cell count in assay [1] amounted to 571. The inhibition is 7.5% (inactive) in assay [1], -17.7% (inactive) in assay [3], 7.67% (inactive) in assay [7] and 22.1% (inactive) in assay [8]. Also, the inhibition of aggregation in assay [2] was -33.1% (inactive). For the same molecule, the nuclei count in assay [2] and in assay [3] was 108% throughout. Also, the fluorescence slope in assay [4] is -0.572 (inactive). Besides, the NADPH fluorescence slope in assay [5] is 2.9e-05 (inactive). In addition, the slope in assay [6] is 0.00545 (inactive).
In the case of `CCOC(=O)N1CCN(C(c2ccc(Cl)cc2)c2sc3nc(C)nn3c2O)CC1` (centres undefined), the cell count in assay [1] worked out at 709. Also, the inhibition is -8% (inactive) in assay [1], -25% (inactive) in assay [3], 9.66% (inactive) in assay [7] and 19.5% (inactive) in assay [8]. The inhibition of aggregation in assay [2] is 0.3% (inactive). In addition, the nuclei count is 104% in assay [2] and 106% in assay [3]. In assay [4], the fluorescence slope was -0.412 (inactive). Further, in assay [5], the NADPH fluorescence slope is -3.7e-05 (inactive). Also, the slope in assay [6] is 0.00503 (inactive).
As to `O=C(NC1CC1)C1CCC(=O)N1C1CCCC1` (centres undefined), the cell count in assay [1] turned out to be 435. Further, the inhibition is -6.7% (inactive) in assay [1], -184% (inactive) in assay [3], 7.79% (inactive) in assay [7] and 14.9% (inactive) in assay [8]. Besides, in assay [2], the inhibition of aggregation is -18.4% (inactive). In addition, the figures for the nuclei count in assay [2] and in assay [3] were 119% and 246%, respectively. In assay [4], the fluorescence slope is -0.47 (inactive). Also, the NADPH fluorescence slope in assay [5] is 2.9e-05 (inactive). Moreover, the slope in assay [6] was 0.00569 (inactive).
Take `CC(C)c1nnc(SCC(=O)NCc2ccco2)n1C`: the cell count in assay [1] turned out to be 248. The inhibition in assay [1] was 2.2% (inactive); in assay [3] it was 21.4% (inactive); in assay [7] it was 3.77% (inactive); in assay [8], 97.8% (active). The inhibition of aggregation in assay [2] was -12.1% (inactive). Besides, the nuclei count in assay [2] amounted to 77%; in assay [3], 86.7%. For the same molecule, in assay [4], the fluorescence slope was -0.485 (inactive). In addition, in assay [5], the NADPH fluorescence slope is 1.5e-05 (inactive). Besides, in assay [6], the slope was 0.00695 (inactive).
`CC1=C(C(=O)OC2CCCCCC2)C(c2ccc(C)o2)C2=C(CCCC2=O)N1` (centres undefined): the cell count in assay [1] worked out at 420. Also, the inhibition in assay [1] is 3.9% (inactive); in assay [3], -22.9% (inactive); in assay [7], -8.61% (inactive); in assay [8], -19.9% (inactive). Further, the inhibition of aggregation in assay [2] was -10% (inactive). Moreover, the nuclei count in assay [2] amounted to 102%; in assay [3], 108%. Besides, the fluorescence slope in assay [4] was -0.572 (inactive). In assay [5], the NADPH fluorescence slope is -2e-05 (inactive). Moreover, the slope in assay [6] was 0.00508 (inactive).
As for `CSc1ccccc1NC(=O)c1cnc2n(c1=O)CCS2`, the cell count in assay [1] amounted to 695. In addition, the inhibition in assay [1] was -9.6% (inactive); in assay [3] it was -2.6% (inactive); in assay [7] it was 5.22% (inactive); in assay [8] it was -12.4% (inactive). Also, in assay [2], the inhibition of aggregation was -2.5% (inactive). The nuclei count worked out at 111% in assay [2] and 112% in assay [3]. For the same molecule, in assay [4], the fluorescence slope was -0.401 (inactive). Also, the NADPH fluorescence slope in assay [5] is 1e-05 (inactive). Also, the slope in assay [6] was 0.00535 (inactive).
For the molecule `CCOC(=O)c1cc2c(=O)n3ccccc3nc2n(CC2CCCO2)c1=NC(C)=O` (centres undefined), the cell count in assay [1] was 617. Further, the inhibition was 3.1% (inactive) in assay [1], 22.2% (inactive) in assay [3], 9.86% (inactive) in assay [7] and 10.8% (inactive) in assay [8]. Further, the inhibition of aggregation in assay [2] is 18.5% (inactive). Further, the values for the nuclei count in assay [2] and in assay [3] were 86.7% and 100%, respectively. The fluorescence slope in assay [4] is -0.441 (inactive). For the same molecule, in assay [5], the NADPH fluorescence slope is -1.3e-05 (inactive). The slope in assay [6] is 0.00574 (inactive).
Take `COc1ccc(C)cc1-n1nnnc1SCC(=O)Nc1cc(C)on1`: in assay [1], the cell count worked out at 452. Further, the inhibition was 2.5% (inactive) in assay [1], -330% (inactive) in assay [3], 2.92% (inactive) in assay [7] and 12.5% (inactive) in assay [8]. Moreover, the inhibition of aggregation in assay [2] was -18% (inactive). The figures for the nuclei count in assay [2] and in assay [3] were 96.7% and 150%, respectively. In addition, the fluorescence slope in assay [4] was -0.6 (inactive). In assay [5], the NADPH fluorescence slope was -3.5e-05 (inactive). The slope in assay [6] is 0.00592 (inactive).
With `CC(=O)Nc1ccc(S(=O)(=O)NCc2cn3c(C)csc3n2)cc1`, the cell count in assay [1] turned out to be 531. For the same molecule, the inhibition is -7.6% (inactive) in assay [1], -29.8% (inactive) in assay [3], 1.88% (inactive) in assay [7] and 8.5% (inactive) in assay [8]. For the same molecule, the inhibition of aggregation in assay [2] is -8.4% (inactive). The nuclei count in assay [2] is 104%; in assay [3] it was 84.3%. Besides, the fluorescence slope in assay [4] is -0.588 (inactive). Besides, the NADPH fluorescence slope in assay [5] was -3.6e-05 (inactive). Moreover, the slope in assay [6] was 0.00529 (inactive).
For `CCOc1ccc(-c2nnc(SCC(=O)N3CCN(c4ccccc4)CC3)o2)cc1`, the cell count in assay [1] was 672. In addition, the inhibition was -8.6% (inactive) in assay [1], -59.7% (inactive) in assay [3], 2.37% (inactive) in assay [7] and 14.8% (inactive) in assay [8]. Besides, the inhibition of aggregation in assay [2] was 8.1% (inactive). In addition, the results for the nuclei count in assay [2] and in assay [3] were 101% and 109%, respectively. In addition, the fluorescence slope in assay [4] was -0.559 (inactive). Besides, the NADPH fluorescence slope in assay [5] is 2.1e-05 (inactive). Also, the slope in assay [6] was 0.0058 (inactive).
Turning to `COc1cccc(OCc2nc3ccccc3[nH]2)c1`, the cell count in assay [1] amounted to 596. In addition, the inhibition in assay [1] is -4.8% (inactive); in assay [3], -75.3% (inactive); in assay [7] it was -67.8% (inactive); in assay [8], -190% (inactive). The inhibition of aggregation in assay [2] was 3.2% (inactive). The values for the nuclei count in assay [2] and in assay [3] were 102% and 114%, respectively. For the same molecule, in assay [4], the fluorescence slope was -0.57 (inactive). Moreover, in assay [5], the NADPH fluorescence slope is -9.8e-06 (inactive). Also, the slope in assay [6] was 0.0079 (inactive).
On to `COc1cccc(NC(=O)C2CCCN(S(=O)(=O)c3cccc4cccnc34)C2)c1` (centres undefined), for which, in assay [1], the cell count turned out to be 604. In addition, the inhibition was -1.7% (inactive) in assay [1], -62.8% (inactive) in assay [3], 2% (inactive) in assay [7] and 23.1% (inactive) in assay [8]. Besides, the inhibition of aggregation in assay [2] is 25.4% (inactive). Besides, the nuclei count in assay [2] was determined as 90.7%; in assay [3], 106%. Further, the fluorescence slope in assay [4] is -0.559 (inactive). Besides, the NADPH fluorescence slope in assay [5] is -2e-05 (inactive). For the same molecule, the slope in assay [6] is 0.00606 (inactive).

For the origin of these results see PubChem BioAssay.
